Laboratory results published in PubChem BioAssay AID1159580 (chemical genetic matrix, 2015).
Screen size: about 5,500 compounds; about 2,000 (36%) were called active. Inconclusive results (about 18%) are left out. No stated cut-off is given here; in the data, active means normalized growth mostly below about 0.91 (no sharp cut-off); inconclusive means no clear call, values can overlap the other calls; inactive means mostly above about 0.92. The list shows a part of the results.

Assay: chemical genetic growth profiling, strain panel (AID 1159580);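 further: tested at 20 µM; growth read once vehicle control cultures reached saturation at 30 °C; 1 = growth at the plate median or of vehicle wells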
Settings: growth OD
[1] = S. cerevisiae deletion strains, locus YAR019C, strain CDC15, stronger effect = lower value
[2] = S. cerevisiae deletion strains, locus YBL105C, strain PKC1, stronger effect = lower value
[3] = S. cerevisiae deletion strains, locus YBR135W, strain CKS1, stronger effect = lower value
[4] = S. cerevisiae deletion strains, locus YBR136W, strain MEC1, stronger effect = lower value
[5] = S. cerevisiae deletion strains, locus YBR160W, strain CDC28, stronger effect = lower value
[6] = S. cerevisiae deletion strains, locus YDL017W, strain CDC7, stronger effect = lower value
[7] = S. cerevisiae deletion strains, locus YDL028C, strain MPS1, stronger effect = lower value
[8] = S. cerevisiae deletion strains, locus YDL101C, strain DUN1, stronger effect = lower value
[9] = S. cerevisiae deletion strains, locus YDL108W, strain KIN28, stronger effect = lower value
[10] = S. cerevisiae deletion strains, locus YDL132W, strain cdc53, stronger effect = lower value
[11] = S. cerevisiae deletion strains, locus YDL214C, strain PRR2, stronger effect = lower value
[12] = S. cerevisiae deletion strains, locus YDR052C, strain DBF4, stronger effect = lower value
[13] = S. cerevisiae deletion strains, locus YDR054C, strain cdc34, stronger effect = lower value
[14] = S. cerevisiae deletion strains, locus YDR226W, strain ADK1, stronger effect = lower value
[15] = S. cerevisiae deletion strains, locus YDR477W, strain SNF1, stronger effect = lower value
[16] = S. cerevisiae deletion strains, locus YER123W, strain YCK3, stronger effect = lower value
[17] = S. cerevisiae deletion strains, locus YER133W, strain GLC7, stronger effect = lower value
[18] = S. cerevisiae deletion strains, locus YFL009W, strain cdc4, stronger effect = lower value
[19] = S. cerevisiae deletion strains, locus YFL029C, strain CAK1, stronger effect = lower value
[20] = S. cerevisiae deletion strains, locus YFR003C, strain YPI1, stronger effect = lower value
[21] = S. cerevisiae deletion strains, locus YFR019W, strain FAB1, stronger effect = lower value
[22] = S. cerevisiae deletion strains, locus YFR028C, strain CDC14, stronger effect = lower value
[23] = S. cerevisiae deletion strains, locus YGR040W, strain KSS1, stronger effect = lower value
[24] = S. cerevisiae deletion strains, locus YGR052W, strain FMP48, stronger effect = lower value
[25] = S. cerevisiae deletion strains, locus YGR092W, strain DBF2, stronger effect = lower value
[26] = S. cerevisiae deletion strains, locus YHR030C, strain SLT2, stronger effect = lower value
[27] = S. cerevisiae deletion strains, locus YHR079C, strain IRE1, stronger effect = lower value
[28] = S. cerevisiae deletion strains, locus YHR082C, strain KSP1, stronger effect = lower value
[29] = S. cerevisiae deletion strains, locus YHR205W, strain SCH9, stronger effect = lower value
[30] = S. cerevisiae deletion strains, locus YIL147C, strain SLN1, stronger effect = lower value
[31] = S. cerevisiae deletion strains, locus YJL095W, strain BCK1, stronger effect = lower value
[32] = S. cerevisiae deletion strains, locus YJL128C, strain PBS2, stronger effect = lower value
[33] = S. cerevisiae deletion strains, locus YJL157C, strain FAR1, stronger effect = lower value
[34] = S. cerevisiae deletion strains, locus YJR016C, strain ILV3, stronger effect = lower value
[35] = S. cerevisiae deletion strains, locus YJR066W, strain TOR1 (second series), stronger effect = lower value
[36] = S. cerevisiae deletion strains, locus YJR066W, strain TOR1, stronger effect = lower value
[37] = S. cerevisiae deletion strains, locus YKL048C, strain ELM1, stronger effect = lower value
[38] = S. cerevisiae deletion strains, locus YKL067W, strain YNK1, stronger effect = lower value
[39] = S. cerevisiae deletion strains, locus YKL101W, strain HSL1, stronger effect = lower value
[40] = S. cerevisiae deletion strains, locus YKL193C, strain SDS22, stronger effect = lower value
[41] = S. cerevisiae deletion strains, locus YKL203C, strain TOR2, stronger effect = lower value
[42] = S. cerevisiae deletion strains, locus YLR113W, strain HOG1, stronger effect = lower value
[43] = S. cerevisiae deletion strains, locus YLR133W, strain CKI1, stronger effect = lower value
[44] = S. cerevisiae deletion strains, locus YLR403W, strain SFP1, stronger effect = lower value
[45] = S. cerevisiae deletion strains, locus YML070W, strain DAK1, stronger effect = lower value
[46] = S. cerevisiae deletion strains, locus YMR001C, strain CDC5, stronger effect = lower value
[47] = S. cerevisiae deletion strains, locus YMR205C, strain PFK2 (second series), stronger effect = lower value
[48] = S. cerevisiae deletion strains, locus YMR277W, strain FCP1, stronger effect = lower value
[49] = S. cerevisiae deletion strains, locus YNL006W, strain LST8, stronger effect = lower value
[50] = S. cerevisiae deletion strains, locus YNL020C, strain ARK1, stronger effect = lower value
[51] = S. cerevisiae deletion strains, locus YNL161W, strain CBK1, stronger effect = lower value
[52] = S. cerevisiae deletion strains, locus YNL183C, strain NPR1, stronger effect = lower value
[53] = S. cerevisiae deletion strains, locus YNL207W, strain RIO2, stronger effect = lower value
[54] = S. cerevisiae deletion strains, locus YNL222W, strain SSU72, stronger effect = lower value
[55] = S. cerevisiae deletion strains, locus YNL307C, strain MCK1 (second series), stronger effect = lower value
[56] = S. cerevisiae deletion strains, locus YOL078W, strain AVO1, stronger effect = lower value
[57] = S. cerevisiae deletion strains, locus YOL136C, strain PFK27, stronger effect = lower value
[58] = S. cerevisiae deletion strains, locus YOR061W, strain CKA2, stronger effect = lower value
[59] = S. cerevisiae deletion strains, locus YOR119C, strain RIO1, stronger effect = lower value
[60] = S. cerevisiae deletion strains, locus YOR231W, strain MKK1, stronger effect = lower value
[61] = S. cerevisiae deletion strains, locus YOR329C, strain SCD5, stronger effect = lower value
[62] = S. cerevisiae deletion strains, locus YPL031C, strain PHO85, stronger effect = lower value
[63] = S. cerevisiae deletion strains, locus YPL153C, strain RAD53, stronger effect = lower value
[64] = S. cerevisiae deletion strains, locus YPL204W, strain HRR25, stronger effect = lower value
[65] = S. cerevisiae deletion strains, locus YPL209C, strain IPL1, stronger effect = lower value
[66] = S. cerevisiae deletion strains, locus YPL256C, strain CLN2, stronger effect = lower value
[67] = S. cerevisiae deletion strains, locus YPR025C, strain CCL1, stronger effect = lower value
[68] = S. cerevisiae deletion strains, locus YPR106W, strain ISR1, stronger effect = lower value
[69] = S. cerevisiae deletion strains, locus YPR111W, strain DBF20, stronger effect = lower value
[70] = S. cerevisiae deletion strains, strain NNK1, stronger effect = lower value
[71] = S. cerevisiae deletion strains, strain TSCII, stronger effect = lower value

Measured: normalized growth

Cc1c(C(=O)N(Cc2ccccc2)Cc2cccs2)cnn1-c1ccc(Cl)cc1
inactive: [1] 0.992 | [2] 0.989 | [3] 0.984 | [4] 0.981 | [5] 0.981 | [6] 0.998 | [7] 0.985 | [8] 0.99 | [9] 0.985 | [10] 0.976 | [11] 0.947 | [12] 1 | [13] 0.987 | [14] 0.996 | [15] 0.946 | [16] 0.94 | [17] 0.957 | [18] 0.986 | [19] 0.988 | [20] 0.99 | [21] 0.963 | [22] 0.981 | [23] 0.938 | [24] 1.03 | [25] 0.967 | [26] 0.934 | [27] 0.953 | [28] 1.03 | [29] 0.919 | [30] 0.997 | [31] 0.945 | [32] 0.967 | [33] 0.935 | [34] 0.982 | [35] 0.883 | [36] 1.02 | [37] 0.97 | [38] 0.968 | [39] 0.94 | [40] 0.982 | [41] 0.997 | [42] 0.925 | [43] 0.936 | [44] 0.915 | [45] 0.926 | [46] 0.987 | [47] 0.944 | [48] 0.989 | [49] 1.01 | [50] 0.945 | [51] 0.995 | [52] 0.995 | [53] 0.989 | [54] 0.99 | [55] 0.95 | [56] 0.989 | [57] 0.926 | [58] 0.95 | [59] 1 | [60] 0.888 | [61] 0.99 | [62] 0.962 | [63] 0.926 | [64] 0.931 | [65] 0.988 | [66] 0.922 | [67] 0.99 | [68] 0.974 | [69] 0.972 | [70] 0.986 | [71] 0.973

CC(=O)c1cnn(-c2ccccc2)c1C
inactive: S. cerevisiae deletion strains, locus YAL013W, strain DEP1, stronger effect = lower value 0.979 | S. cerevisiae deletion strains, locus YBR229C, strain ROT2, stronger effect = lower value 0.984 | S. cerevisiae deletion strains, locus YCL061C, strain MRC1, stronger effect = lower value 0.992 | [8] 0.985 | S. cerevisiae deletion strains, locus YDL134C, strain PPH21, stronger effect = lower value 1.01 | S. cerevisiae deletion strains, locus YDR150W, strain NUM1, stronger effect = lower value 0.925 | S. cerevisiae deletion strains, locus YEL061C, strain CIN8, stronger effect = lower value 1 | S. cerevisiae deletion strains, locus YGR078C, strain PAC10, stronger effect = lower value 0.995 | [26] 0.945 | S. cerevisiae deletion strains, locus YHR087W, strain rtc3, stronger effect = lower value 0.99 | S. cerevisiae deletion strains, locus YJR043C, strain POL32, stronger effect = lower value 0.994 | S. cerevisiae deletion strains, locus YJR075W, strain HOC1, stronger effect = lower value 1 | S. cerevisiae deletion strains, locus YLR039C, strain RIC1, stronger effect = lower value 1 | S. cerevisiae deletion strains, locus YLR058C, strain SHM2 (second series), stronger effect = lower value 0.998 | S. cerevisiae deletion strains, locus YLR085C, strain ARP6, stronger effect = lower value 0.963 | S. cerevisiae deletion strains, locus YLR262C, strain YPT6, stronger effect = lower value 1.01 | S. cerevisiae deletion strains, locus YML094W, strain GIM5, stronger effect = lower value 0.948 | S. cerevisiae deletion strains, locus YMR219W, strain ESC1, stronger effect = lower value 0.997 | S. cerevisiae deletion strains, locus YMR263W, strain SAP30, stronger effect = lower value 0.922 | S. cerevisiae deletion strains, locus YMR307W, strain GAS1, stronger effect = lower value 0.957 | S. cerevisiae deletion strains, locus YNL153C, strain GIM3, stronger effect = lower value 0.981 | S. cerevisiae deletion strains, locus YNL298W, strain CLA4 (second series), stronger effect = lower value 1 | S. cerevisiae deletion strains, locus YNL322C, strain KRE1, stronger effect = lower value 0.997 | S. cerevisiae deletion strains, locus YNR030W, strain Alg12, stronger effect = lower value 1 | S. cerevisiae deletion strains, locus YOL006C, strain TOP1, stronger effect = lower value 0.983 | S. cerevisiae deletion strains, locus YPL055C, strain LGE1, stronger effect = lower value 0.848 | S. cerevisiae deletion strains, locus YPL241C, strain CIN2, stronger effect = lower value 0.984 | S. cerevisiae deletion strains, locus YPR135W, strain CTF4, stronger effect = lower value 0.944 | S. cerevisiae strains, strain wild type, stronger effect = lower value 0.997

Cc1c(-c2ccnn2C(=O)c2ccco2)cnn1-c1ccccc1
inactive: [1] 0.954 | [2] 0.957 | [3] 0.958 | [4] 0.954 | [5] 0.957 | [6] 0.964 | [7] 0.93 | [8] 0.978 | [9] 0.954 | [10] 0.953 | [11] 0.904 | [12] 0.982 | [13] 0.952 | [14] 0.953 | [15] 0.861 | [16] 0.925 | [17] 0.915 | [18] 0.936 | [19] 0.954 | [20] 0.959 | [21] 0.945 | [22] 0.94 | [23] 0.872 | [24] 0.966 | [25] 0.917 | [27] 0.909 | [28] 0.953 | [29] 0.909 | [30] 0.958 | [31] 0.842 | [32] 0.908 | [33] 0.916 | [34] 0.962 | [35] 0.828 | [36] 0.89 | [37] 0.972 | [38] 0.908 | [39] 0.894 | [40] 0.959 | [41] 0.965 | [43] 0.917 | [44] 0.873 | [45] 0.895 | [46] 0.953 | [47] 0.939 | [48] 0.938 | [49] 0.953 | [50] 0.931 | [51] 0.974 | [52] 0.953 | [53] 0.958 | [54] 0.943 | [55] 0.894 | [56] 0.958 | [57] 0.898 | [58] 0.909 | [59] 0.919 | [60] 0.885 | [61] 0.974 | [62] 0.858 | [63] 0.873 | [64] 0.851 | [65] 0.969 | [67] 0.957 | [68] 0.957 | [69] 0.917 | [70] 0.964 | [71] 0.94
active: [26] 0.739 | [42] 0.799 | [66] 0.825
